# Screening data from PubChem BioAssay.
# PNC assembly inh – High Content Assay for Compounds that inhibit the Assembly of the Perinucleolar Compartment. PC3M PTB-GFP, PNC prevalence imaging, 16 h; hits give low values. activity change (PNC), negative = inhibition, % at 10 µM. 140,000 tested, 3.1% active;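 active means readout at or below -70, meaning at least 70% loss of cells showing the perinucleolar compartment, a nuclear body marking cancer cells; inconclusive means readout between -30 and a set limit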
#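 Read-out is percentage of cells bearing a perinucleolar compartment, from automated 20x imaging of fixed, Hoechst-stained PC3M PTB-GFP cells. Cells were seeded 4 h, then exposed 16 h to compound (23 nl of library stock) in duplicate plates.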
# KDM4E inh – qHTS Assay for Inhibitors of Human Jumonji Domain Containing 2E (JMJD2E). JMJD2E catalytic domain, FDH-coupled NADH fluorescence (FDH is formaldehyde dehydrogenase). Potency, µM (series often up to 57.1 µM), usual class: inhibitors. AID 2147, 2009. 230,000 tested, 1.6% active. Lysine-specific demethylase 4E (Homo sapiens), B2RXH2; further: nearly all actives have a fitted effect of over 50% in size
# Target sequence (B2RXH2 1-337 limits assumed): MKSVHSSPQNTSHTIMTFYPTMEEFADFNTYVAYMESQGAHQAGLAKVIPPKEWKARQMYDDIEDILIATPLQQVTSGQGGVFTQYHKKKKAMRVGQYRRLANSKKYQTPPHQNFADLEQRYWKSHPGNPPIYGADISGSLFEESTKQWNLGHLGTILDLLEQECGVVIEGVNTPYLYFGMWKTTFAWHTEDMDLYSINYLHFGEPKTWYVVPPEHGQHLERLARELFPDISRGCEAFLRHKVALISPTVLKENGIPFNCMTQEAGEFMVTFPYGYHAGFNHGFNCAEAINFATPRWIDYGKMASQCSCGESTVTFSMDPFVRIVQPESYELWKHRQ
# ALDH1A1 block – qHTS Assay for Inhibitors of Aldehyde Dehydrogenase 1 (ALDH1A1); 220,000 tested, 7.3% active; Potency, µM (series often up to 75.3 µM), most hits filed as inhibitors; Aldehyde dehydrogenase 1A1 (Homo sapiens), P00352; Purified ALDH1A1, NADH fluorescence, propionaldehyde substrate; AID 1030, 2008
# HPGD inh – qHTS Assay for Inhibitors of HPGD (15-Hydroxyprostaglandin Dehydrogenase). Potency, µM, actives largely listed as inhibitors. 150,000 tested, 4.3% active. 15-hydroxyprostaglandin dehydrogenase [NAD(+)] (Homo sapiens), P15428. purified HPGD, NADH fluorescence kinetic, PGE2 substrate
# Target sequence (P15428 whole entry, looked up): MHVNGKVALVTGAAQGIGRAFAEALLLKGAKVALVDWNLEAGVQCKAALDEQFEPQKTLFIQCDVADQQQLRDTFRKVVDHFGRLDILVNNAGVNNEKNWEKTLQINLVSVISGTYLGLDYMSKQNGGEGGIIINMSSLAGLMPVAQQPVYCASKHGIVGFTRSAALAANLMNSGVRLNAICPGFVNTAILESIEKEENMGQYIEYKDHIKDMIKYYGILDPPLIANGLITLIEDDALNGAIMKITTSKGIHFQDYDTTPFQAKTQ
#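 NADH formation kinetics: reaction with 30 uM PGE2 and 1 mM NAD+ (final), 20 nM enzyme, Tris-HCl pH 8 with Tween 20, after 15 min compound preincubation at room temperature. Fluorescence change, last versus first of five reads.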
# Numbers stand for hits; i = inactive; ? = inconclusive; nt = not tested or not shown; [ ] = remark or other dose. In the library only some 11% were active in any assay of this set; here they are far more common. Unless noted, the call rests on the fitted dose curve; in most records, active means well fitted inhibition curve with a large enough effect (not every such curve was filed as active); inconclusive means small, poorly fitted or top-dose-only effect, or another doubt; inactive means no such curve, though single readings can be large or run the other way.
SMILES,PNC assembly inh,KDM4E inh,ALDH1A1 block,HPGD inh
O=C(N[C@@]1(C(=O)O)C[C@@H]1c1ccccc1)c1ccccc1,nt,nt,i[13.5 µM],i
Cc1ccc2cc(CN(Cc3nnnn3C3CCCCC3)CC3CCCO3)c(=O)[nH]c2c1 (stereo not given),i,i,8.91µM,i
Cc1cc(C(=O)CCl)c(C)n1CCc1ccc(Cl)cc1,nt,i,0.18µM,nt
Nn1c(Cc2cccc3ccccc23)nnc1SCc1ccc(Cl)c(Cl)c1,?,i,?,2.8µM
N#C/C(=C\c1c(N2CCOCC2)nc2ccccn2c1=O)S(=O)(=O)c1ccccc1,i,i,13µM,2µM
COCCCn1c(=S)[nH]c2sc3c(c2c1=O)CCCS3,nt,i,25µM,nt
O=C1c2ccccc2C(=O)N1CCCCSc1nnnn1-c1ccccc1,i,i,0.18µM,7.9µM
CCSc1nnc(NC(=O)c2ccccn2)s1,i,i,?,i
Cc1nc(-c2ccc(-n3nncc3-c3ccco3)cc2)cs1,nt,?,25µM,nt
CC(C)CCNC(=O)c1ccc2c(c1)ncn2C1CCCC1,nt,i,?,nt
COc1ccc(NC(=O)C=C(C)C)cc1Cl,i,i,i,18µM
COc1ccccc1NC(=O)C(C)Sc1nnnn1C (stereo not given),i,i,8.9µM,i
CCN(CC)C1=NC=CC(c2ccccc2)=CC1C (stereo not given),i,i,i,i
CSc1ccc(/C=N/N2CCN(c3ccccc3)CC2)cc1,nt,i,i,nt
COc1cc(NC(=O)C2CCCN(S(=O)(=O)c3cccc4nsnc34)C2)cc(OC)c1 (stereo not given),i,i,i,i
CCN(CC)S(=O)(=O)c1ccc(C)c(NC(=O)CSc2nc3ccccc3[nH]2)c1,-92,i,?,i
CC1(C)Oc2ccc3ccc(=O)oc3c2/C(=C/NC2CCCCC2)C1=O,i,i,?,i
CSc1nc(N(C)NC(=O)c2ccc(Cl)cc2)c2ccccc2n1,-97,i,i,i
COc1ccc(N=C2SC(CC(=O)Nc3ccccc3F)C(=O)N2Cc2ccco2)cc1 (stereo not given),i,i,2.5µM,i
COc1ccc(S(=O)(=O)/N=C2/NC(=O)/C(=C\c3cc(OC)c(OC)cc3[N+](=O)[O-])S2)cc1,i,i,?,5.01µM
CC1CCN(C(=O)Cn2cc(C#N)c3ccccc32)CC1,i,i,?,i
CCOC(=O)c1c(NC(=O)CSc2nnc(C)o2)sc(C)c1C,nt,i,nt,nt
CC1(C)Oc2ccc(C#N)cc2[C@H](N2CCCC2=O)[C@H]1O,nt,i,i,i
O=C(COc1ccccc1Br)NCc1ccco1,i,?,?,25µM
CC1CCN(c2nc3ccc(C(=O)N4CCN(Cc5ccc6c(c5)OCO6)CC4)cc3s2)CC1,i,i,?,18µM
SMILES,PNC assembly inh,KDM4E inh,ALDH1A1 block,HPGD inh
CC1CCCC(C)N1C(=O)c1cc(-c2cccs2)on1 (stereo not given),i,i,i,14.1µM
Cc1cc(C(=O)CSc2nn3c(=O)c(C(C)(C)C)nnc3s2)c(C)n1C,nt,i,?,nt
Cc1cc(OC(=O)c2ccc(S(=O)(=O)N(C)C)cc2)c([N+](=O)[O-])c(=O)[nH]1,nt,i,i,nt
Cn1c(=O)[nH]c(=O)c2c1nc1n2CCCN1Cc1ccccc1,nt,i,nt,nt
COCCNC(=O)c1noc2c1CCc1cc(OC)ccc1-2,i,i,i,25µM
Cc1cc(C)n(-c2cc(N3CCN(C(=O)c4cccc(Br)c4)CC3)ccc2[N+](=O)[O-])n1,i,i,14µM,i
CC1CCN(CCNC(=O)c2ccc(NC(=O)C3CCCO3)cc2)CC1 (stereo not given),i,i,i,i
CC(=O)OCC(=O)[C@@]1(O)CCC2C3CCC4=CC(=O)C=CC4(C)C3C(O)C[C@]21C (stereo not given in full),nt,i,i,i
COc1ccc(C2OC3C(CO)OC(n4cnc5c(=O)[nH]c(N)nc54)C3O2)cc1 (stereo not given),nt,i,i,16µM
CCOc1cc(C(=O)NCCN2CCOCC2)cc(OCC)c1OCC,-100,i,i,i
Cc1cccc(CNc2ncncc2-c2cccnc2)c1,nt,nt,i,nt
COC(=O)c1cc2ccc(OC)c(OC)c2c(=O)s1,i,?,i,i
CC(C)(C)c1ccc(-c2nnc(SCC(=O)c3ccc4c(c3)OCCO4)o2)cc1,i,i,?,i
O=C(/C=C/c1ccco1)NCC1CCCO1 (stereo not given),i,i,22µM,?
Cc1sc2nc(COC(=O)c3ccc(N4CCCC4)c([N+](=O)[O-])c3)[nH]c(=O)c2c1C,i,i,18µM,i
Cc1cccc2nc(-c3cccc(NC(=O)Cc4ccccc4)c3)cn12,-109,?,?,i
Cc1ccc(C2c3c(oc4ccccc4c3=O)C(=O)N2CCCN2CCOCC2)o1 (stereo not given),i,?,?,i
CC(O)CNC(=O)c1ccc(-c2nn(C)c(=O)c3ccccc23)cc1 (stereo not given),i,i,i,28µM
N#CCCN(C(=O)CN1C(=O)NC2(CCCC2)C1=O)c1ccccc1F,i,i,7.9µM,i
O=C(COc1cccnc1[N+](=O)[O-])Nc1ccc(S(=O)(=O)N2CCOCC2)cc1,nt,i,i,nt
CC(C)(C)Nc1nc(SCC(=O)Nc2ccccc2)nc(N2CCOCC2)n1,nt,i,?,nt
O/N=C1\CC/C(=N\O)c2nn(-c3ccccc3Cl)nc21,i,i,i,i
CCCCCCn1cnc2c(oc3nc4c(cc32)CCCC4)c1=O,i,i,3.55µM,i
CCCN(CCC)CC(=O)Nc1cccc2c1OCO2,i,i,i,i
CCn1nc(C)c(NC(=O)CSc2nnc(-c3ccco3)n2C)c1C,i,i,i,i
SMILES,PNC assembly inh,KDM4E inh,ALDH1A1 block,HPGD inh
CN(Cc1ccccc1)C(=O)c1nc2ccccn2c1CN1CCC(N2CCOCC2)CC1,nt,i,nt,nt
COc1ccc(OC)c(NC(=O)N2CCCC(C(=O)c3ccccc3OC)C2)c1 (stereo not given),nt,i,12.6µM,nt
NS(=O)(=O)c1ccc(NC(=O)C2COc3ccccc3O2)cc1 (stereo not given),i,i,i,i
Cc1onc(-c2c(Cl)cccc2Cl)c1C(N)=S,nt,i,?,nt
COc1cccc(C(=O)CN2CCN(S(=O)(=O)c3ccc(Br)cc3)CC2)c1,i,i,11µM,i
COc1ccc(N2C(=O)[C@H]3[C@@H](C2=O)C2c4ccccc4C=NN2[C@H]3C(=O)C(C)(C)C)cc1 (stereo not given in full),nt,i,nt,nt
O=C(Cc1cccs1)NC1(C(=O)NC2CCCC2)CCCCC1,i,i,i,i
C=CCn1c(SCc2ccccc2C#N)nnc1-c1cc(Br)ccc1O,?,i,i,14µM
CCOC(=O)c1ccccc1NC(=S)N1CCC(C)CC1,i,?,i,i
N#CC(C#N)=Cc1cc2ccccc2nc1N1CCOCC1,i,i,11µM,i
COc1ccc(N(CC(=O)Nc2ccc(C)cn2)S(=O)(=O)c2c(C)noc2C)cc1,-80,i,i,i
O=C(c1ccccc1)N1CCN(Cc2c[nH]c3ccccc23)CC1,i,i,i,i
Cc1cc(C(=O)NCc2cccs2)cs1,i,i,i,28µM
Cc1ccc(C2CC2c2n[nH]c(=S)n2-c2ccc(C)cc2)cc1 (stereo not given),i,i,?,?
